# Source: the supplement of paper PMC8728848
# About 410 targets per protein were measured; listed, in parts, are those with the strongest signals and a random draw of the rest.
# B1: Ecp6 (Cladosporium fulvum), B3VBK9 (protein)
# chain: MQSMILFAAALMGAAVNGFVLPRTDDPDCETKATDCGSTSNIKYTVVKGDTLTSIAKKFKSGICNIVSVNKLANPNLIELGATLIIPENCSNPDNKSCVSTPAEPTETCVPGLPGSYTIVSGDTLTNISQDFNITLDSLIAANTQIENPDAIDVGQIITVPVCPSSQCEAVGTYNIVAGDLFVDLAATYHTTIGQIKALNNNVNPSKLKVGQQIILPQDCKNVTTAVA
# B2: Wzz (Escherichia coli) (protein)
# chain: MRTWKFPSVRVMMRVENNNVSGQNHDPEQIDLIDLLVQLWRGKMTIIISVIVAIVLAIGYLAVAKEKWTSTAIITQPDVGQIAGYNNAMNVIYGQAAPKVSDLQETLIGRFSSAFSALAETLDNQEEPEKLTIEPSVKNQQLPLTVSYVGQTAEGAQMKLAQYIQQVDDKVNQELEKDLKDNIALGRKNLQDSLRTQEVVAQEQKDLRIRQIQEALQYANQAQVTKPQIQQTGEDITQDTLFLLGSEALESMIKHEATRPLVFSSNYYQTRQNLLDIDNLDVDKLDIHAYLYVMKPTLPIRRDSPKKAITLILAVLLGGMVGAGIVLGRNALRNYNAK
# Assays:
# Test in all cases: glycan array binding signal (z-score within array); higher = stronger binding
# Conditions in all cases: glycan notation: IUPAC condensed, linker removed
# [1] = target: GlcNAc(b1-4)GlcNAc(b1-4)GlcNAc(b1-4)GlcNAc(b1-4)GlcNAc
# In short: (§1)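 Glycan array data were curated from 3228 arrays in the Consortium for Functional Glycomics database and kept only where the protein sequence was available. Glycan names were converted to IUPAC-condensed notation, and columns mapping to the same glycan were averaged. The binding signal is a within-array Z-score, averaged across arrays of the same protein sequence at different concentrations or buffers and across linkers. Negative Z-scores can be read as non-binding.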
# [2] = target: GlcNAc(b1-4)GlcNAc(b1-4)GlcNAc(b1-4)GlcNAc(b1-4)GlcNAc(b1-4)GlcNAc
# In short: as §1
# [3] = target: GlcNAc(b1-4)[GlcNAc(b1-6)]GalNAc
# In short: as §1
# [4] = target: Man(a1-3)[Man(a1-6)]Man(b1-4)GlcNAc(b1-4)GlcNAc
# In short: as §1
# [5] = target: Neu5Ac(a2-3)Gal(b1-3)GalNAc
# In short: as §1
# [6] = target: Neu5Ac(a2-3)Gal(b1-4)[Fuc(a1-3)]GlcNAc
# In short: as §1
# [7] = target: Neu5Ac(a2-3)Gal(b1-4)[Fuc(a1-3)]GlcNAc(b1-3)GalNAc
# In short: as §1
# [8] = target: Neu5Ac(a2-3)Gal6S(b1-4)[Fuc(a1-3)]GlcNAc
# In short: as §1
# [9] = target: Neu5Ac(a2-3)GalNAc(b1-4)GlcNAc
# In short: as §1
# Neu5Ac(a2-6)Gal(b1-4)Glc = target: Neu5Ac(a2-6)Gal(b1-4)Glc
# In short: as §1
# [10] = target: Neu5Ac(a2-6)GalNAc(b1-4)GlcNAc
# In short: as §1
# [11] = target: Fuc(a1-2)Gal(b1-3)GalNAc(a1-3)[Fuc(a1-2)]Gal(b1-4)Glc
# In short: as §1
# [12] = target: Fuc(a1-2)Gal(b1-3)GlcNAc(b1-3)GalNAc
# In short: as §1
# [13] = target: Fuc(a1-2)Gal(b1-3)[Fuc(a1-4)]GlcNAc(b1-2)Man(a1-3)[Fuc(a1-2)Gal(b1-3)[Fuc(a1-4)]GlcNAc(b1-2)Man(a1-3)]Man(b1-4)GlcNAc(b1-4)GlcNAc
# In short: as §1
# [14] = target: Fuc(a1-2)Gal6S(b1-3)GlcNAc6S
# In short: as §1
# [15] = target: Fuc(a1-2)[Gal(a1-3)]Gal(b1-4)Glc
# In short: as §1
# [16] = target: Fuc(a1-2)[Gal(a1-3)]Gal(b1-4)GlcNAc(b1-2)Man(a1-3)[Fuc(a1-2)[Gal(a1-3)]Gal(b1-4)GlcNAc(b1-2)Man(a1-6)]Man(b1-4)GlcNAc(b1-4)[Fuc(a1-6)]GlcNAc
# In short: as §1
# [17] = target: Fuc(a1-2)[Gal(a1-3)]Gal(b1-4)GlcNAc(b1-3)[Fuc(a1-2)[Gal(a1-3)]Gal(b1-4)GlcNAc(b1-6)]GalNAc
# In short: as §1
# [18] = target: Fuc(a1-2)[Gal(a1-3)]Gal(b1-4)[Fuc(a1-3)]GlcNAc(b1-3)GalNAc
# In short: as §1
# [19] = target: Fuc(a1-2)[GalNAc(a1-3)]Gal(b1-3)GalNAc(a1-3)[Fuc(a1-2)]Gal(b1-4)GlcNAc
# In short: as §1
# [20] = target: Fuc(a1-2)[GalNAc(a1-3)]Gal(b1-3)GlcNAc(b1-2)Man(a1-3)[Fuc(a1-2)[GalNAc(a1-3)]Gal(b1-3)GlcNAc(b1-2)Man(a1-6)]Man(b1-4)GlcNAc(b1-4)GlcNAc
# In short: as §1
# [21] = target: Fuc(a1-2)[GalNAc(a1-3)]Gal(b1-4)[Fuc(a1-3)]GlcNAc(b1-3)GalNAc
# In short: as §1
# [22] = target: Fuc(a1-3)[Gal(b1-4)]Glc6S
# In short: as §1
# [23] = target: Fuc(a1-3)[Gal3S(b1-4)]Glc
# In short: as §1
# Fuc(b1-3)GlcNAc = target: Fuc(b1-3)GlcNAc
# In short: as §1
# [24] = target: Gal(a1-4)Gal(b1-4)GlcNAc(b1-3)Gal(b1-4)Glc
# In short: as §1
# [25] = target: Gal(b1-3)GlcNAc(b1-2)Man(a1-3)[Gal(b1-3)GlcNAc(b1-2)Man(a1-6)]Man(b1-4)GlcNAc(b1-4)GlcNAc
# In short: as §1
# [26] = target: Gal(b1-3)[Fuc(a1-4)]GlcNAc(b1-2)Man
# In short: as §1
# [27] = target: Gal(b1-4)GlcNAc(b1-2)Man(a1-3)[Gal(b1-4)GlcNAc(b1-2)Man(a1-6)][GlcNAc(b1-4)]Man(b1-4)GlcNAc(b1-4)[Fuc(a1-6)]GlcNAc
# In short: as §1
# [28] = target: Gal3S(b1-4)[Fuc(a1-3)]GlcNAc6S
# In short: as §1
# Gal3S6S(b1-4)GlcNAc = target: Gal3S6S(b1-4)GlcNAc
# In short: as §1
# Gal3S6S(b1-4)GlcNAc6S = target: Gal3S6S(b1-4)GlcNAc6S
# In short: as §1
# Gal4S(b1-4)GlcNAc = target: Gal4S(b1-4)GlcNAc
# In short: as §1
# Gal6S(b1-4)GlcNAc6S = target: Gal6S(b1-4)GlcNAc6S
# In short: as §1
# GalNAc(a1-3)Gal = target: GalNAc(a1-3)Gal
# In short: as §1
# [29] = target: GalNAc(b1-4)GlcNAc(b1-3)GalNAc(b1-4)GlcNAc
# In short: as §1
# GalNAc4S6S(b1-4)GlcNAc = target: GalNAc4S6S(b1-4)GlcNAc
# In short: as §1
# [30] = target: GlcNAc(b1-2)Gal(b1-3)GalNAc
# In short: as §1
# GlcNAc(b1-3)Fuc = target: GlcNAc(b1-3)Fuc
# In short: as §1
# [31] = target: GlcNAc(b1-3)Gal(b1-4)GlcNAc(b1-2)Man(a1-3)[GlcNAc(b1-3)Gal(b1-4)GlcNAc(b1-2)Man(a1-6)]Man(b1-4)GlcNAc(b1-4)GlcNAc
# In short: as §1
# [32] = target: GlcNAc(b1-3)Gal(b1-4)GlcNAc(b1-3)Gal(b1-4)GlcNAc(b1-2)[GlcNAc(b1-3)Gal(b1-4)GlcNAc(b1-3)Gal(b1-4)GlcNAc(b1-6)]Man(a1-6)[GlcNAc(b1-3)Gal(b1-4)GlcNAc(b1-3)Gal(b1-4)GlcNAc(b1-2)Man(a1-3)]Man(b1-4)GlcNAc(b1-4)[Fuc(a1-6)]GlcNAc
# In short: as §1
# [33] = target: GlcNAc(b1-3)Gal(b1-4)GlcNAc(b1-3)Gal(b1-4)GlcNAc(b1-3)GalNAc
# In short: as §1
# [34] = target: GlcNAc(b1-3)Gal(b1-4)GlcNAc(b1-6)[GlcNAc(b1-3)Gal(b1-3)]GalNAc
# In short: as §1
# [35] = target: GlcNAc6S(b1-3)Gal(b1-4)GlcNAc
# In short: as §1
# Man(a1-2)Man(a1-3)Man = target: Man(a1-2)Man(a1-3)Man
# In short: as §1
# [36] = target: Neu5Ac(a2-3)Gal(b1-4)GlcNAc(b1-2)Man
# In short: as §1
# [37] = target: Neu5Ac(a2-3)Gal(b1-4)GlcNAc(b1-6)[Gal(b1-3)]GalNAc
# In short: as §1
# [38] = target: Neu5Ac(a2-3)Gal(b1-4)[Fuc(a1-3)]GlcNAc(b1-3)Gal(b1-4)[Fuc(a1-3)]GlcNAc(b1-3)Gal(b1-4)[Fuc(a1-3)]GlcNAc
# In short: as §1
# [39] = target: Neu5Ac(a2-3)[GalNAc(b1-4)]Gal(b1-4)Glc
# In short: as §1
# [40] = target: Neu5Ac(a2-6)Gal(b1-4)GlcNAc(b1-2)Man(a1-3)[GlcNAc(b1-2)Man(a1-6)]Man(b1-4)GlcNAc(b1-4)GlcNAc
# In short: as §1
# [41] = target: Neu5Ac(a2-6)Gal(b1-4)GlcNAc(b1-2)Man(a1-6)Man(b1-4)GlcNAc(b1-4)GlcNAc
# In short: as §1
# [42] = target: Neu5Ac(a2-6)Gal(b1-4)GlcNAc(b1-2)Man(a1-6)[Man(a1-3)]Man(b1-4)GlcNAc(b1-4)GlcNAc
# In short: as §1
# [43] = target: Neu5Ac(a2-6)Gal(b1-4)GlcNAc(b1-6)[Gal(b1-3)GlcNAc(b1-3)]Gal(b1-4)Glc
# In short: as §1
# [44] = target: Neu5Ac(a2-6)GlcNAc(b1-4)GlcNAc
# In short: as §1
# [45] = target: Neu5Ac(a2-8)Neu5Ac(a2-3)[GalNAc(b1-4)]Gal(b1-4)Glc
# In short: as §1
# [46] = target: Neu5Ac9Ac(a2-6)Gal(b1-4)GlcNAc
# In short: as §1
binder,measurement,setting,value
B1,glycan array binding signal (z-score),[1],13
same,glycan array binding signal (z-score),[2],10.7
same,glycan array binding signal (z-score),[3],-0.103
same,glycan array binding signal (z-score),[4],-0.085
same,glycan array binding signal (z-score),[5],-0.099
same,glycan array binding signal (z-score),[6],-0.099
same,glycan array binding signal (z-score),[7],-0.004
same,glycan array binding signal (z-score),[8],-0.073
same,glycan array binding signal (z-score),[9],-0.052
same,glycan array binding signal (z-score),Neu5Ac(a2-6)Gal(b1-4)Glc,-0.096
same,glycan array binding signal (z-score),[10],-0.063
B2,glycan array binding signal (z-score),[11],0.119
same,glycan array binding signal (z-score),[12],-0.55
same,glycan array binding signal (z-score),[13],0.002
same,glycan array binding signal (z-score),[14],2.91
same,glycan array binding signal (z-score),[15],0.055
same,glycan array binding signal (z-score),[16],-0.233
same,glycan array binding signal (z-score),[17],0.857
same,glycan array binding signal (z-score),[18],1.59
same,glycan array binding signal (z-score),[19],1.11
same,glycan array binding signal (z-score),[20],-0.965
same,glycan array binding signal (z-score),[21],0.633
same,glycan array binding signal (z-score),[22],1.46
same,glycan array binding signal (z-score),[23],-0.538
same,glycan array binding signal (z-score),Fuc(b1-3)GlcNAc,0.034
same,glycan array binding signal (z-score),[24],0.032
same,glycan array binding signal (z-score),[25],1.41
same,glycan array binding signal (z-score),[26],2.68
same,glycan array binding signal (z-score),[27],-0.511
same,glycan array binding signal (z-score),[28],2.08
same,glycan array binding signal (z-score),Gal3S6S(b1-4)GlcNAc,0.861
same,glycan array binding signal (z-score),Gal3S6S(b1-4)GlcNAc6S,16.9
same,glycan array binding signal (z-score),Gal4S(b1-4)GlcNAc,-0.728
same,glycan array binding signal (z-score),Gal6S(b1-4)GlcNAc6S,4.99
same,glycan array binding signal (z-score),GalNAc(a1-3)Gal,-0.563
same,glycan array binding signal (z-score),[29],-0.667
same,glycan array binding signal (z-score),GalNAc4S6S(b1-4)GlcNAc,5.1
same,glycan array binding signal (z-score),[30],-0.1
same,glycan array binding signal (z-score),GlcNAc(b1-3)Fuc,0.1
same,glycan array binding signal (z-score),[31],-0.684
same,glycan array binding signal (z-score),[32],-0.222
same,glycan array binding signal (z-score),[33],0.801
same,glycan array binding signal (z-score),[34],-0.084
same,glycan array binding signal (z-score),[35],0.081
same,glycan array binding signal (z-score),Man(a1-2)Man(a1-3)Man,-0.72
same,glycan array binding signal (z-score),[36],2.37
same,glycan array binding signal (z-score),[37],-0.035
same,glycan array binding signal (z-score),[38],-1.71
same,glycan array binding signal (z-score),[39],-0.397
same,glycan array binding signal (z-score),[40],1.21
same,glycan array binding signal (z-score),[41],2.29
same,glycan array binding signal (z-score),[42],1.66
same,glycan array binding signal (z-score),[43],-0.436
same,glycan array binding signal (z-score),[44],0.29
same,glycan array binding signal (z-score),[45],1.61
same,glycan array binding signal (z-score),[46],-0.542
